From PubChem BioAssay (NCATS)
Records with an inconclusive call do not appear. A call without a number means that no potency is given here. Activity calls are given as the source filed them. Unless noted, calls follow the shape of the dose curve; as a rule, active = well fitted curve in the direction sought with a large enough effect; inconclusive = small, poorly fitted or top-dose-only effect, or another doubt; inactive = no such curve, though single readings can be large; an effect the other way counts as inactive or inconclusive.

How the values were obtained:
[1] = Stat Signaling Pathway (AID 446; active = well fitted curve in either direction with a large enough effect, not every such curve was filed as active;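 also: ME-180 cervical cancer cells given 40 pM IL-6 alongside compound; SIE-controlled beta-lactamase reporter measured as 460/530 nm FRET emission ratio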)
Procedure, shortened: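 ME-180 cells carrying a SIE-driven beta-lactamase reporter are stimulated with 40 pM IL-6 for 5 h at 37C in the presence of compound. The 460/530 nm FRET substrate ratio is read after 2.5 h at RT. Data are normalised to 300 pM IL-6 and to 125 nM JAK inhibitor controls.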

[2] = biological target: Glucocorticoid receptor (Homo sapiens) (UniProt P04150); assay: GR-GFP Redistribution (AID 450;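 active = compounds whose dose series gives a full or clear partial fitted curve of increased nuclear translocation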; also: potency is read from the fitted curve at half-maximal effect); conditions: U2OS GR-GFP nuclear translocation, laser cytometry, 2 h
[3] = biological target: Glucocorticoid receptor (Homo sapiens) (UniProt P04150); assay: GR-EFC Redistribution (AID 451; calls by dose curve; also: potency is read from the fitted curve at half-maximal effect); conditions: CHO-K1 GR-EFC translocation, beta-gal luminescence, 2 h
Procedure, shortened: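 CHO-K1 cells stably expressing nuclear-localized β-gal enzyme acceptor and GR fused C-terminally to the enzyme donor fragment; ligand-driven nuclear translocation restores β-gal by complementation. Compounds titrated up to 46 uM final, 2 h at 37 °C; luminescence read.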

[4] = biological target: Mitogen-activated protein kinase 10 (Mus musculus) (UniProt Q61831); assay: JNK3 AlphaScreen Assay (AID 530; active = well fitted curve in either direction with a large enough effect, not every such curve was filed as active;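 also: kinase came from lysate of stimulated human HepG2 cells; signal reports phosphorylation of biotinylated GST-cJun 1-79 at Ser73 with 10 µM ATP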)
Procedure, shortened: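 JNK3 came from HepG2 lysates pre-activated with IL-1beta and TNF-alpha and phosphorylated biotinylated GST-cJun (1-79) at 10 uM ATP, pH 7.6, room temperature. Compounds were titrated. AlphaScreen signal used anti-phospho-cJun (Ser73) antibody.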

[5] = biological target: 3',5'-cyclic-AMP phosphodiesterase 4B (Homo sapiens) (UniProt Q07343); assay: qHTS Assay for Inhibitors of PDE-IV (AID 607; active = well fitted activation curve with a large enough effect in the main read-out, with a control signal flat, not every such curve was filed as active)
Procedure, shortened: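 HEK293 ACTOne cells with CNG channel (1000/well), endogenous PDE4; membrane potential dye, compounds up to 22.9 uM final. Fluorescence Ex 535/Em 590; RO 20-1724 (100 uM final) as reference.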

[6] = qHTS Assay for Lipid Storage Modulators (AID 1519; calls by dose curve); conditions: Drosophila S3 cells, BODIPY lipid droplet/cell ratio, laser cytometry, cells loaded with oleic acid
Procedure, shortened: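 Cells seeded at 5,000 per well were treated with compounds over a concentration series and loaded with oleic acid (400 uM, as added). Lipid droplet fluorescence (488 nm excitation, 500-530 nm channel) was read by laser-scanning cytometry and normalized to 20 uM Triacsin C.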

[7] = qHTS profiling for inhibitors of Plasmodium falciparum proliferation (AID 504749); also: nearly all actives have a fitted effect of over 60% in size; conditions: P. falciparum in erythrocytes, SYBR Green DNA, 72 h, at 12.8 µM (top of the series)
Procedure, shortened: (§1)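 P. falciparum-infected erythrocytes (0.3% parasitemia, 2.5% hematocrit final) were exposed to compounds for 72 h at 37 C in 5% CO2, then lysed with SYBR Green buffer overnight at room temperature; parasite DNA fluorescence was normalized to artemisinin and DMSO controls.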

CP192 = assay: as above; conditions: P. falciparum in erythrocytes, SYBR Green DNA, 72 h; series mostly up to 12.8 µM
Procedure, shortened: as §1

CP201 = assay: as above; conditions: P. falciparum in erythrocytes, SYBR Green DNA, 72 h; series mostly up to 12.8 µM
Procedure, shortened: as §1

CP262 = assay: as above; conditions: P. falciparum in erythrocytes, SYBR Green DNA, 72 h; series mostly up to 12.8 µM
Procedure, shortened: as §1

CP269 = assay: as above; conditions: P. falciparum in erythrocytes, SYBR Green DNA, 72 h; series mostly up to 12.8 µM
Procedure, shortened: as §1

CP305 = assay: as above; conditions: P. falciparum in erythrocytes, SYBR Green DNA, 72 h; series mostly up to 12.8 µM
Procedure, shortened: as §1

CP315 = assay: as above; conditions: P. falciparum in erythrocytes, SYBR Green DNA, 72 h; series mostly up to 12.8 µM
Procedure, shortened: as §1

CP325 = assay: as above; conditions: P. falciparum in erythrocytes, SYBR Green DNA, 72 h; series mostly up to 12.8 µM
Procedure, shortened: as §1

CP329 = assay: as above; conditions: P. falciparum in erythrocytes, SYBR Green DNA, 72 h; series mostly up to 12.8 µM
Procedure, shortened: as §1

FAB9 = assay: as above; conditions: P. falciparum in erythrocytes, SYBR Green DNA, 72 h; series mostly up to 12.8 µM
Procedure, shortened: as §1

JCK = assay: as above; conditions: P. falciparum in erythrocytes, SYBR Green DNA, 72 h; series mostly up to 12.8 µM
Procedure, shortened: as §1

PC49 = assay: as above; conditions: P. falciparum in erythrocytes, SYBR Green DNA, 72 h; series mostly up to 12.8 µM
Procedure, shortened: as §1

[8] = biological target: Ubiquitin carboxyl-terminal hydrolase 1 (Homo sapiens) (UniProt O94782); assay: Inhibitors of USP1/UAF1: Pilot qHTS (AID 504865);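 also: rhodamine fluorescence freed from ubiquitin-rhodamine substrate followed over time; top concentration of the series differs between compounds; nearly all actives have a fitted effect of over 35% in size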
Procedure, shortened: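 1nM USP1/UAF1 + cpd, 15 min RT; start w/ Ub-Rho 150nM final; kinetic FL 480/540 nm, 6 reads q60 s. Buffer 50mM HEPES pH 7.8, 0.5mM EDTA, 1mM TCEP, 0.01% Tween-20, 0.1 mg/ml BSA.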

[9] = S16 Schwann cell viability assay (CellTiter-Glo assay) (AID 624031);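 also: native untransfected S16 rat Schwann cells; cellular ATP luminescence as a viability measure; nearly all actives have a fitted effect of over 70% in size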
Procedure, shortened: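 Concentration-effect curves come from CellTiter-Glo luminescence of S16 rat Schwann cells after 24 h compound exposure. Each reading was normalized to DMSO wells (0%) and wells without cells, and curves were ranked by r2 and response magnitude.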

[10] = measured here: cell count channel max response
[11] = measured here: lipid channel max response

Chain of 3',5'-cyclic-AMP phosphodiesterase 4B (Homo sapiens) (Q07343 whole entry, looked up): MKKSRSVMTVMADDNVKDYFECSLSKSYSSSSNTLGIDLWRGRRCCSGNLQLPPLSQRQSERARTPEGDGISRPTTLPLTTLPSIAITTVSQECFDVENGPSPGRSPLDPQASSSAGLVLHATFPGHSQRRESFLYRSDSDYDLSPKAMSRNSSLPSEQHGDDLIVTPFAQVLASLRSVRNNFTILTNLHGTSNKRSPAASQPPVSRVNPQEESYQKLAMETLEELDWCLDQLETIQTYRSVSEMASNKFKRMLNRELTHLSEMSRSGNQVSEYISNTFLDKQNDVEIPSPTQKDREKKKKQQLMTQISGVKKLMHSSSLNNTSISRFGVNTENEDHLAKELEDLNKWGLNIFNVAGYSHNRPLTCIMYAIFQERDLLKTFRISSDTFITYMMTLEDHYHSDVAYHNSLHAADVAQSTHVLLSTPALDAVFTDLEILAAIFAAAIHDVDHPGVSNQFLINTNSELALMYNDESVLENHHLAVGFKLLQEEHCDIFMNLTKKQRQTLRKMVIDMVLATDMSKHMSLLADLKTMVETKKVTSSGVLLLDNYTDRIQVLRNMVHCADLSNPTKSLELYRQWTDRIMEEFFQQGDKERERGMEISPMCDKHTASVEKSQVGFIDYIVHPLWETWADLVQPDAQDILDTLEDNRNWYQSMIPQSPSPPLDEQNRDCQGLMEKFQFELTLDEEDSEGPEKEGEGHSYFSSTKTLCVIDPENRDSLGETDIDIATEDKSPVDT
Chain of Glucocorticoid receptor (Homo sapiens) (P04150 whole entry, looked up, the tested form may be a part): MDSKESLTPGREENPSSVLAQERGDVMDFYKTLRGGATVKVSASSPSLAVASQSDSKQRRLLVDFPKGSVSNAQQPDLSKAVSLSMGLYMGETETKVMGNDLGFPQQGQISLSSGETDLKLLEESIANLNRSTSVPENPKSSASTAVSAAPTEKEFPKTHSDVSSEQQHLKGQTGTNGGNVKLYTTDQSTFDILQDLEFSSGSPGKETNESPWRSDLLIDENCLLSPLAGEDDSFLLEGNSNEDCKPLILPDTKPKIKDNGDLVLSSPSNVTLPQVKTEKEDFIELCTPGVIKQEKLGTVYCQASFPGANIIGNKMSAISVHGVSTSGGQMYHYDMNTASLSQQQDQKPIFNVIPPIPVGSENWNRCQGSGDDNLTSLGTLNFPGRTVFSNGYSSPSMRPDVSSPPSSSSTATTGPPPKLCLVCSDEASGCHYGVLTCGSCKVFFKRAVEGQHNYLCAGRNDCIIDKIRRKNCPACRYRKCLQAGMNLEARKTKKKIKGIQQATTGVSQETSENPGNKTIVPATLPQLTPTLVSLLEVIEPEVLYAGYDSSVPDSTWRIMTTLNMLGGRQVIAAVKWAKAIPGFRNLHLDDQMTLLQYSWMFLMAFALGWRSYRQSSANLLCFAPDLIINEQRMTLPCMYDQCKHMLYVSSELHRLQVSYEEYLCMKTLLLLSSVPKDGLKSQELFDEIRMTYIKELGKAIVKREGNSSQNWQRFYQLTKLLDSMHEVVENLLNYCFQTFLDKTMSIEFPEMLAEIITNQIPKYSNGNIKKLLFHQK
Chain of Ubiquitin carboxyl-terminal hydrolase 1 (Homo sapiens) (O94782 whole entry, looked up): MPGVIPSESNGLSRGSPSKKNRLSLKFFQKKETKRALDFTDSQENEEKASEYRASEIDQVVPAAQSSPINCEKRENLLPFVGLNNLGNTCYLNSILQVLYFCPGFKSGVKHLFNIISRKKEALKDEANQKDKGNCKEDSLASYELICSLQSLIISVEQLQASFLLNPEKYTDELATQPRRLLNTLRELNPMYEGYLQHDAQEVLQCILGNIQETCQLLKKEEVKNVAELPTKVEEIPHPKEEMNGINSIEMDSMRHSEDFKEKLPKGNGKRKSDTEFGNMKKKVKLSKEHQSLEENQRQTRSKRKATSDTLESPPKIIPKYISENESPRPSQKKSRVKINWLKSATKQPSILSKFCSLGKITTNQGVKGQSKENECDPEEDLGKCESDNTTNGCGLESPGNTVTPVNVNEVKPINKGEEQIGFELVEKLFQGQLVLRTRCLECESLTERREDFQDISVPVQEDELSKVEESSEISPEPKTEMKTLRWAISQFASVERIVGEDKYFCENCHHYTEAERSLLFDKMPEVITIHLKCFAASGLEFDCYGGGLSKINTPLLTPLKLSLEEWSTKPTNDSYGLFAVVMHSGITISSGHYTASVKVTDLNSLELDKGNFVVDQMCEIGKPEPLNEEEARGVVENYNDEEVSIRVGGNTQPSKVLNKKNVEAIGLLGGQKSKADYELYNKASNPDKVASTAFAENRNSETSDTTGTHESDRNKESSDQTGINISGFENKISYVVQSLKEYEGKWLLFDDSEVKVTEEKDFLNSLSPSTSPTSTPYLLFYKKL

COc1ccc2c(c1)N(C[C@@H](C)CN(C)C)c1ccccc1S2
outcome [1]: inactive | Potency [2]: > 20.6 µM (inactive) | Potency [3]: > 20.6 µM (inactive) | Potency [4]: inactive | outcome [5]: inactive | activity change, negative = inhibition ([6]; at 25.7 µM (top of the series)): -4.01% (inactive) | max response [6, 10]: -9.35% | max response [6, 11]: -12.9% | activity, negative = inhibition ([7]; parasite line A): 2.81% (inactive) | activity, negative = inhibition ([7]; parasite line B): -1.87% (inactive) | Potency (CP192): inactive | Potency (CP201): inactive | Potency (CP262): inactive | Potency (CP269): inactive | Potency (CP305): inactive | Potency (CP315): inactive | Potency (CP325): inactive | Potency (CP329): inactive | Potency (FAB9): inactive | Potency (JCK): inactive | Potency (PC49): inactive

CC/C=C\C[C@H]1C(=O)CC[C@@H]1CC(=O)O
Potency [2]: > 46 µM (inactive) | Potency [3]: > 46 µM (inactive) | Potency [4]: inactive | outcome [5]: inactive | activity change, negative = inhibition ([6]; at 57.5 µM (top of the series)): -2.79% (inactive) | max response [6, 10]: -8.93% | max response [6, 11]: -11.5%

CC1(C)[C@@H](OC(=O)CCC(=O)O)CC[C@@]2(C)[C@H]1CC[C@@]1(C)[C@H]2C(=O)C=C2[C@H]3C[C@](C)(C(=O)O)CC[C@]3(C)CC[C@@]21C
outcome [1]: inactive | Potency [2]: > 20.6 µM (inactive) | Potency [3]: > 20.6 µM (inactive) | Potency [4]: inactive | outcome [5]: inactive | activity change, negative = inhibition ([6]; at 25.7 µM (top of the series)): -0.623% (inactive) | max response [6, 10]: -1.7% | max response [6, 11]: -2.85% | Potency [8]: inactive | outcome [9]: inactive | activity, negative = inhibition ([7]; parasite line A): -5.96% (inactive) | activity, negative = inhibition ([7]; parasite line B): 13.4% (inactive) | Potency (CP192): inactive | Potency (CP201): inactive | Potency (CP262): inactive | Potency (CP269): inactive | Potency (CP305): inactive | Potency (CP315): inactive | Potency (CP325): inactive | Potency (CP329): inactive | Potency (FAB9): inactive | Potency (JCK): inactive | Potency (PC49): inactive

CCC(=O)O[C@@H]1[C@H](C)O[C@H](O[C@H]2[C@@H](N(C)C)[C@H](O)[C@@H](O[C@@H]3[C@@H](CC=O)C[C@@H](C)[C@@H](O)/C=C\C=C/C[C@@H](C)OC(=O)C[C@@H](OC(=O)CC)[C@H]3OC)O[C@H]2C)C[C@]1(C)O
outcome [1]: inactive | Potency [2]: > 20.6 µM (inactive) | Potency [3]: > 20.6 µM (inactive) | Potency [4]: inactive | outcome [5]: inactive | activity change, negative = inhibition ([6]; at 25.7 µM (top of the series)): -0.346% (inactive) | max response [6, 10]: -5.96% | max response [6, 11]: -6.47% | outcome [9]: inactive | activity, negative = inhibition ([7]; parasite line A): -18.8% (inactive) | activity, negative = inhibition ([7]; parasite line B): -28.9% (inactive) | Potency (CP192): inactive | Potency (FAB9): inactive | Potency (JCK): inactive | Potency (PC49): inactive

Nc1ncnc2c1nc(Br)n2[C@H]1O[C@H]2COP(=O)(O)O[C@H]2[C@@H]1O
Potency [2]: > 46 µM (inactive) | Potency [3]: > 46 µM (inactive) | activity change, negative = inhibition ([6]; at 57.5 µM (top of the series)): -1.26% (inactive) | max response [6, 10]: 2.68% | max response [6, 11]: 0.508% | Potency [8]: inactive
